This passage reports Potency results from PubChem BioAssay (NCATS).

Inconclusive results are not listed. A call without a number means that no potency is given here. Activity calls are given as the source filed them. The call rests on the fitted dose curve; in most records, active means well fitted inhibition curve with a large enough effect; inconclusive means small, poorly fitted or top-dose-only effect; inactive means flat fitted curve, though single readings scatter.
Potency means the concentration at half of the fitted maximal effect.

This test concerns MCC-26. Nature of the test: qHTS assay to identify novel small-molecules to repurpose for Merkel cell carcinoma treatment (AID 1296009). Further: nearly all actives have a fitted effect of over 60% in size. As to conditions: MCC and control cell lines, CellTiter-Glo viability, 72 h; series mostly up to 46 µM. The text has this:
MCC is a rare and aggressive neuroendocrine skin cancer with limited treatment options. Approximately 80% of MCCs have the Merkel cell polyomavirus (MCPyV) DNA integrated into the host genome (virus-positive: VP-MCC) and viral oncogenes drive oncogenesis. The remaining MCCs are virus-negative (VN-MCC) and are caused by UV mutagenesis. To identify novel treatments for VP-MCC and/or VN-MCC we screened three VP-MCC cell lines (WAGA, MKL-1, MKL-2), three VN-MCC cell lines (MCC-13, MCC-26, UISO), and four immortalized, non-transformed control cell lines (HaCaT, HEK293T, CRL7250, NIH-3T3) against ~2,400 compounds in the NCGC Pharmaceutical Collection (NPC) and ~1,900 compounds in the Mechanism Interrogation PlatE (MiPE). Using cell viability as a readout (CellTiter-Glo assay) we found both overlapping and distinct drugs that can be repurposed for the treatment of VP-MCC and VN-MCC.
A high-throughput screen was conducted in 1536-well white flat bottom plates (Corning) on a Kalypsys robotic system. Cell lines WAGA, MKL-1, MKL-2, MCC-13, MCC-26, UISO, HaCaT, HEK293T, CRL7250, and NIH-3T3 were screened against 2 small molecule annotated drug libraries NPC and MIPE in dose response (8 and 11 pt. respectively) measuring cell viability after 72 hours of incubation. […] A 1,536 pintool (Kalypsys) was used to transfer 23 nL of compound in DMSO to the 1,536-well assay plates. After 72 hr incubation at 37 degree celsius, 2.5 uL of CellTiter-Glo (Promega) was dispensed into each well using a BiorapTR. Plates were incubated at room temperature for 10 min, transferred to a ViewLux (PerkinElmer) and the luminescence was recorded using an exposure time of 2 seconds. Relative luminescence units (RLUs) were normalized to in-plate controls (no cells as a positive (cytotoxicity) control, DMSO as negative control) and the normalized data was processed using NCATS in-house software.
In general terms: In qHTS, concentration-response curves come from the screen itself.
In the case of `CC(C)(C)NCC(O)c1ccccc1Cl` (stereo not given), the Potency result was “inactive”.

Turning to `CC[N+]1(CC)CCC(OC(=O)C(O)(c2ccccc2)c2ccccc2)C1` (stereo not given), the Potency result is “inactive”.

For the molecule `Clc1ccc(C(c2ccc(Cl)cc2)C(Cl)(Cl)Cl)cc1`, the Potency result was “inactive”.

Take `Cc1ncsc1CCCl`: the Potency entry is “inactive”.

On to `C[C@]12CCC(=O)C=C1CC[C@@H]1[C@@H]2CC[C@@]2(C)[C@H]1CC[C@]2(C)O`, for which the Potency entry was “inactive”.

Regarding `CCCOC(=O)c1cncn1C(C)c1ccccc1` (stereo not given), the Potency entry is “inactive”.

Turning to `CC(C)(C)NCC(O)c1cc(Cl)c(N)c(C(F)(F)F)c1` (stereo not given), the Potency entry is “inactive”.

For the molecule `C[C@@H]1CC2=CC(=O)CC[C@@H]2[C@H]2CC[C@@]3(C)[C@@H](CC[C@]3(C)O)[C@@H]21`, the Potency result was “inactive”.

Regarding `COc1cccc2c1C(=O)c1c(O)c3c(c(O)c1C2=O)C[C@@](O)(C(=O)CO)CC3OC1CC(N2CCOC(OC)C2)C(O)C(C)O1` (stereo not given in full), the Potency was 0.0473 µM (active).

For `C[C@]12CC[C@H]3[C@@H](CCC4=CC(=O)CC[C@@H]43)[C@@H]1CC[C@@H]2OC(=O)CCC1CCCCC1`, the Potency result is “inactive”.

Take `NC(=O)c1cc([N+](=O)[O-])cc([N+](=O)[O-])c1`: the Potency entry is “inactive”.

Turning to `NNc1ccccc1`, the Potency entry was “inactive”.

Turning to `COC1CC(=C(c2cccs2)c2cccs2)C[N+](C)(C)C1` (stereo not given), the Potency result is “inactive”.

Regarding `CC(C)c1c(CN(C)C(C)Cc2ccccc2)n(C)n(-c2ccccc2)c1=O` (stereo not given), the Potency entry is “inactive”.

With `CCCN(CCC)C(=O)Cc1c(-c2ccc(Cl)cc2)nc2ccc(Cl)cn12`, the Potency entry was “inactive”.

In the case of `C[C@]12CCC(=O)C=C1CC[C@@H]1[C@H]3CC[C@](C)(O)[C@@]3(C)CC[C@@H]12`, the Potency result was “inactive”.

In the case of `CNCC(=O)c1ccc(O)c(O)c1`, the Potency result was “inactive”.

As to `CCOC(=O)CC(SP(=S)(OC)OC)C(=O)OCC` (stereo not given), the Potency result was “inactive”.

Regarding `O=C(O)c1ccc(=O)[nH]c1`, the Potency result was “inactive”.

Take `CN(C)CCc1c[nH]c2cccc(OP(=O)(O)O)c12`: the Potency result is “inactive”.

`CCN[C@@H](C)Cc1ccccc1`: the Potency entry is “inactive”.

In the case of `Nc1nc(N)nc(NC2CC2)n1`, the Potency result is “inactive”.

As to `CC(C)N(CCC(C(N)=O)(c1ccccc1)c1ccccn1)C(C)C` (stereo not given), the Potency entry is “inactive”.

For the molecule `CN1C(=O)NC(=O)C(C)(C2=CCCCC2)C1=O` (stereo not given), the Potency result was “inactive”.

Take `C=CCC1(C(C)CC)C(=O)NC(=O)NC1=O` (stereo not given): the Potency result is “inactive”.

As to `CC(NC(C)(C)C)C(=O)c1cccc(Cl)c1` (stereo not given), the Potency result is “inactive”.

On to `C#C[C@]1(O)CC[C@H]2[C@@H]3CCC4=CC(=O)CC[C@]4(C)[C@H]3CC[C@@]21C`, for which the Potency entry is “inactive”.

`C=CCC1([C@H](C)CCC)C(=O)NC(=O)NC1=O`: the Potency result was “inactive”.

Regarding `c1ccc(CN2CCNCC2)cc1`, the Potency result is “inactive”.

Turning to `CC(Cc1ccccc1)NCCn1cnc2c1c(=O)n(C)c(=O)n2C` (stereo not given), the Potency entry was “inactive”.

With `C=CCN1C[C@H](C)N([C@H](c2ccc(C(=O)N(CC)CC)cc2)c2cccc(OC)c2)C[C@H]1C`, the Potency entry was “inactive”.

In the case of `CCN[C@H](C)Cc1cccc(C(F)(F)F)c1`, the Potency entry was “inactive”.

As for `CN1C(=O)CCS(=O)(=O)C1c1ccc(Cl)cc1` (stereo not given), the Potency entry is “inactive”.

Turning to `CCC1(c2ccccc2)C(=O)N(COC)C(=O)N(COC)C1=O`, the Potency entry is “inactive”.

For `COc1ccc2c3c1O[C@H]1[C@H](O)CC[C@H]4[C@@H](C2)N(C)CC[C@@]341`, the Potency entry is “inactive”.

`Oc1ccc(Cl)cc1`: the Potency entry is “inactive”.

Take `COP(=S)(OC)Oc1ccc(SC)c(C)c1`: the Potency entry was “inactive”.

For `CC(=O)NC1CCSC1=O` (stereo not given), the Potency entry was “inactive”.

Regarding `CCOP(=S)(OCC)Oc1ccc2c(C)c(Cl)c(=O)oc2c1`, the Potency result was “inactive”.

For the molecule `NC1=NC(=O)C(c2ccccc2)O1` (stereo not given), the Potency result was “inactive”.
